Calls of active or inactive are those of the source.
Assays:
[1] = E. coli DRC41 culture turbidity changes, primary screen, E. coli filamentation inducer project, strain DRC41, OD650, 48 h (AID 1152);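 further: E. coli MC1000 strain DRC41 lacking acrAB efflux pump and sulA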; details: E. coli DRC41 (acrAB sulA), higher = more signal, called active from +8 up or from −8 down
[2] = small-molecule binders of probe aLefty1, primary screen, biochemical, small-molecule microarray, 635/667 nm fluorescence (AID 1153); details: higher = more signal;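 further: score merges spot fluorescence with signal-to-noise ratio from the scanned slide images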
[3] = PSAC antagonists in infected red cells, primary screen, cell-based, P. falciparum Indochina, OD700, 1 h (AID 1154); details: P. falciparum Indochina infected RBC osmotic lysis, higher = more signal, called active from +8 up or from −8 down
[4] = PSAC antagonists in infected red cells, primary screen, cell-based, P. falciparum Indochina, OD700, 2 h (AID 1155);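 further: lysis reports solute entry through the parasite surface anion channel PSAC; channel blockers reduce lysis of infected cells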; details: P. falciparum Indochina infected erythrocytes, osmotic lysis OD700; higher = more signal, called active from +8 up or from −8 down
[5] = osmotic lysis modulators in infected erythrocytes, primary screen, PSAC antagonist project, cell-based, P. falciparum Indochina, OD700, 3 h (AID 1156); details: higher = more signal, called active from +8 up or from −8 down
[6] = PSAC antagonists in infected red cells, primary screen, cell-based, P. falciparum Indochina, OD700, 18 h (AID 1157); details: P. falciparum Indochina infected erythrocytes, osmotic lysis OD700, 18 h; higher = more signal, called active from +8 up or from −8 down
[7] = modulators of S6 phosphorylation in cells, primary screen, cell-based, A549, cytoblot, luminescence, serum-stimulated (AID 1158); details: A549 phospho-S6 cytoblot, 5 h, higher = more signal;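 further: serum-stimulated A549 lung adenocarcinoma cells; signal is phosphorylated S6 detected by cytoblot immunostaining with HRP secondary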
[8] = molecular target: NADPH oxidase 2 (Homo sapiens) (UniProt P04839); assay: NOX2-dependent H2O2 signal modulators, primary screen, NOX inhibitor project, cell-based, HEK293-NOX2, PMA-stimulated, Amplex Red fluorescence (AID 1159); details: 45 min, higher = more signal, called active from +8 up or from −8 down; further: test concentration not given here
Sequence of NADPH oxidase 2 (Homo sapiens) (P04839 whole entry, looked up): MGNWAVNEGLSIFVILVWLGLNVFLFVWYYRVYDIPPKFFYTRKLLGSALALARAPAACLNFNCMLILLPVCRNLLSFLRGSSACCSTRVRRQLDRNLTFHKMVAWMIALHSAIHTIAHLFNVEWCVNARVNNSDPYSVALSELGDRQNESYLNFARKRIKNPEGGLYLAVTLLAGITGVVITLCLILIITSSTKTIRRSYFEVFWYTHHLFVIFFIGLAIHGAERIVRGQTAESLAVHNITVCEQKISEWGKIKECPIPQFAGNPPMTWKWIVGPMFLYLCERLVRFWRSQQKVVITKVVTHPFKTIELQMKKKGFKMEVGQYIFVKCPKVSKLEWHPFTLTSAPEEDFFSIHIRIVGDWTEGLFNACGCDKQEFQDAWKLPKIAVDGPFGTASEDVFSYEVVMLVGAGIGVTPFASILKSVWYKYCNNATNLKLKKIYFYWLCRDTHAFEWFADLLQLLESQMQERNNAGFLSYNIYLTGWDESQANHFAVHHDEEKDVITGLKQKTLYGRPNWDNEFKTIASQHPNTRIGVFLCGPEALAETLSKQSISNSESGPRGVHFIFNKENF

[9] = molecular target: NADPH oxidase 4 (Homo sapiens) (UniProt Q9NPH5); assay: NOX4-dependent H2O2 signal modulators, primary screen, NOX inhibitor project, cell-based, HEK293-NOX4, tetracycline-induced, Amplex Red fluorescence (AID 1160); details: 45 min, higher = more signal, called active from +8 up or from −8 down
Sequence of NADPH oxidase 4 (Homo sapiens) (Q9NPH5 whole entry, looked up): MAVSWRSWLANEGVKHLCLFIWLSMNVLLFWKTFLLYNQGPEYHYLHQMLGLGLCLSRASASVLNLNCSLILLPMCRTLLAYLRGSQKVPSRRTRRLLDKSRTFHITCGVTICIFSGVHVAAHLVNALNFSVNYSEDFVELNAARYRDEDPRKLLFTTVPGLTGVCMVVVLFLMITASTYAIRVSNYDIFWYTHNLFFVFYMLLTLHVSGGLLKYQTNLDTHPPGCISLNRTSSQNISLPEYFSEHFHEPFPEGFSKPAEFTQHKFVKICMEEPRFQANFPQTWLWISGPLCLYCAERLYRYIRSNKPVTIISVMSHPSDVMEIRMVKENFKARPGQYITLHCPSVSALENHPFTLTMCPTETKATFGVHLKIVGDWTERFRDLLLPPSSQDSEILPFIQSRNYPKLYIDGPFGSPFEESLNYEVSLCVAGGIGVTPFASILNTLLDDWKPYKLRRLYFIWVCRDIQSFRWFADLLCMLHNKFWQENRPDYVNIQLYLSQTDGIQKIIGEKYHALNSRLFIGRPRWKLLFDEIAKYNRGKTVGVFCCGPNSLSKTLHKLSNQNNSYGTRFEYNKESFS

[10] = molecular target: NADPH oxidase 5 (Homo sapiens) (UniProt Q96PH1); assay: NOX5-dependent H2O2 signal modulators, primary screen, NOX inhibitor project, cell-based, HEK293-NOX5, Amplex Red fluorescence (AID 1161); details: HEK293-NOX5, ionomycin, 45 min, higher = more signal
Sequence of NADPH oxidase 5 (Homo sapiens) (Q96PH1 whole entry, looked up): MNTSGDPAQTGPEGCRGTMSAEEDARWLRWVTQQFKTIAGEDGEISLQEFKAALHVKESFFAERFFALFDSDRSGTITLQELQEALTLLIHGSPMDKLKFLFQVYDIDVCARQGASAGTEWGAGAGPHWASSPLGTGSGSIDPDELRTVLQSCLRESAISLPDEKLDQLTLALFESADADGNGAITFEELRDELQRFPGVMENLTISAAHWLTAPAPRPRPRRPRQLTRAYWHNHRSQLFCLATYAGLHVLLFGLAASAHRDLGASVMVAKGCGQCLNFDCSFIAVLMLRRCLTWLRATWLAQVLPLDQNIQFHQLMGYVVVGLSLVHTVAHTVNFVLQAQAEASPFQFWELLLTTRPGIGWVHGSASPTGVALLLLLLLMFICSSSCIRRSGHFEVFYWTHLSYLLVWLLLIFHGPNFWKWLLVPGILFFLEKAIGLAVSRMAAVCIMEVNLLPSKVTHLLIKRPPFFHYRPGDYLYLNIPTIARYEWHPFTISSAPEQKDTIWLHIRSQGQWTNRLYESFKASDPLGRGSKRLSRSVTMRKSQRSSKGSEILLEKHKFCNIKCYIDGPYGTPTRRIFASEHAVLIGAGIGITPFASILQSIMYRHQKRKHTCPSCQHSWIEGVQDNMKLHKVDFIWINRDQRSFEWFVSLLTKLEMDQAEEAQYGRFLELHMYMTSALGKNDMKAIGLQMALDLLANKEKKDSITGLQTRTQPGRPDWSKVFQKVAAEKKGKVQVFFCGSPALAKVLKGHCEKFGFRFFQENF

| Structure (SMILES) | z-score [1] | composite z-score [2] | z-score [3] | z-score [4] | z-score [5] | z-score [6] | z-score [7] | z-score [8] | z-score [9] | z-score [10] |
| --- | --- | --- | --- | --- | --- | --- | --- | --- | --- | --- |
| [N-]=[N+]=NCc1ccccc1C[C@@]1(C(=O)NCc2ccccc2)N=C(c2ccc(OCCCO)cc2)O[C@@H]1c1ccccc1N=[N+]=[N-] | -0.0632 (inactive) | -0.221 | 32.6 (active) | 33.3 (active) | 2.4 (inactive) | 3.61 (inactive) | 0.108 | 0.0504 (inactive) | -0.437 (inactive) | -1.22 |
| CCC[C@@H]1C[C@@]1(CCC)[C@@H](NC(=O)OCc1ccccc1)c1ccc(-c2ccccc2)cc1 | -1.07 (inactive) | 0.545 | 3.2 (inactive) | 0.81 (inactive) | -0.221 (inactive) | 0.224 (inactive) | 0.542 | -0.648 (inactive) | -1.45 (inactive) | 0.0161 |
| COc1ccc(C#Cc2ccc3c(c2)[C@]2(C(=O)N3)[C@H](c3ccc(O)cc3)N3[C@H](c4ccccc4)[C@H](c4ccccc4)OC(=O)[C@H]3[C@@H]2C(=O)O)cc1 | 1.09 (inactive) | 0.948 | -1.12 (inactive) | -1.32 (inactive) | -8.12 (active) | -2.53 (inactive) | 2.76 | 0.397 (inactive) | -2.46 (inactive) | 0.00974 |
| NC(N)=NCCCn1cc(CNC(=O)[C@@H](N)Cc2ccccc2)nn1 | -0.929 (inactive) | -0.0171 | -0.174 (inactive) | 0.0333 (inactive) | -0.561 (inactive) | 0.36 (inactive) | 0.243 | -2 (inactive) | 0.227 (inactive) | -0.264 |
| O=C1C2C=CC(C(O)c3ccccc3)N(Nc3ccccc3F)C2C(=O)N1c1ccccc1 (stereo not given) | 0.0394 (inactive) | 0.002 | 7.12 (inactive) | 1.21 (inactive) | 0.368 (inactive) | 0.632 (inactive) | 0.113 | -2.07 (inactive) | -3.6 (inactive) | -2.26 |
| COC(=O)[C@@]1(Cc2ccc(OC)cc2)[C@H]2c3cc(C(=O)N(C)C)n(C[C@H](O)CO)c3C[C@H]2CN1C(=O)c1ccccc1 | -1.99 (inactive) | 0.523 | 5.61 (inactive) | 0.936 (inactive) | 1.98 (inactive) | 1.23 (inactive) | -0.364 | 0.452 (inactive) | -0.281 (inactive) | -0.527 |
| COC(=O)[C@@]1(Cc2ccc(OC)cc2)[C@H]2c3cc(C(=O)N4CCCC4)n(Cc4cccc5ccccc45)c3C[C@H]2CN1C(=O)c1ccccc1 | -0.492 (inactive) | 0.258 | 3.9 (inactive) | 0.408 (inactive) | 1.48 (inactive) | 0.983 (inactive) | 0.0019 | 0.208 (inactive) | 1.74 (inactive) | -1.45 |
| C[C@H]1NC(=O)[C@@]23C(=O)N[C@@H](Cc4ccccc4)C2[C@H](C)[C@@]2(C)O[C@H]2C3/C=C/C/C=C\CNC(=O)[C@H](Cc2ccccc2)NC1=O (stereo not given in full) | -0.213 (inactive) | -0.0378 | 0.874 (inactive) | 0.577 (inactive) | 0.395 (inactive) | 0.33 (inactive) | -0.271 | 1.63 (inactive) | -1.2 (inactive) | 0.201 |
| CN1C(=O)C2C=CC(C(O)COCc3ccccc3)N(N(c3ccccc3)c3ccccc3)C2C1=O (stereo not given) | -0.339 (inactive) | 0.479 | 3.65 (inactive) | 1.49 (inactive) | 0.361 (inactive) | 1.07 (inactive) | -0.849 | 1.58 (inactive) | -4.42 (inactive) | 0.262 |
| [N-]=[N+]=Nc1ccccc1[C@@H]1OC(c2ccc(OCCCO)cc2)=N[C@]1(Cc1ccccc1)C(=O)NCC(O)CO (stereo not given in full) | 0.792 (inactive) | 0.665 | 31 (active) | 28 (active) | 2.32 (inactive) | 6.87 (inactive) | -0.0152 | -1.36 (inactive) | 1.07 (inactive) | -0.606 |
| COCCCNC(=O)[C@@]1(Cc2ccccc2CN=[N+]=[N-])N=C(c2ccc(OCCCO)cc2)O[C@H]1c1ccccc1 | -0.314 (inactive) | 0.197 | 17.1 (active) | 2.76 (inactive) | 0.697 (inactive) | 1.16 (inactive) | 0.146 | -1.79 (inactive) | -0.298 (inactive) | -1.54 |
| COCCOC(=O)N1C(=O)[C@@]2(c3cc(C#Cc4ccc(OC)cc4)ccc31)[C@H](C(=O)Nc1nc3ccccc3s1)[C@H]1C(=O)O[C@H](c3ccccc3)[C@H](c3ccccc3)N1[C@@H]2c1ccc(OCCO)cc1 | -0.221 (inactive) | 0.0524 | 6.99 (inactive) | 3.22 (inactive) | 1.26 (inactive) | 2.25 (inactive) | -0.45 | 2.03 (inactive) | -1.07 (inactive) | 0.518 |
| COC(=O)[C@@]1(Cc2ccccc2)[C@H]2c3cc(C(=O)N(C)C)n(Cc4c(CO)[nH]cc(C)c4=O)c3C[C@H]2CN1C(=O)c1ccccc1 | -1.16 (inactive) | 0.0004 | 0.758 (inactive) | -0.16 (inactive) | 0.338 (inactive) | 0.248 (inactive) | -0.482 | 0.495 (inactive) | 0.334 (inactive) | -1.91 |
| C=CCNC(=O)[C@H]1[C@@H]2C(=O)O[C@@H](c3ccccc3)[C@@H](c3ccccc3)N2[C@@H](c2ccc(O)cc2)[C@]12C(=O)N(C(=O)OCCOC)c1ccccc12 | -0.0476 (inactive) | -0.514 | 1.97 (inactive) | 0.481 (inactive) | 1.77 (inactive) | 0.148 (inactive) | -0.233 | 0.974 (inactive) | -0.168 (inactive) | 0.605 |
| CC=CC(O)C1C=CC2C(=O)N(c3ccccc3)C(=O)C2N1Nc1ccccc1F (stereo not given) | -0.857 (inactive) | 0.762 | 4.36 (inactive) | 1.24 (inactive) | 0.164 (inactive) | 0.512 (inactive) | -0.819 | -1.11 (inactive) | -2.88 (inactive) | -2 |
| COCCOC(=O)N1C(=O)[C@@]2(c3cc(C#CC4=CCCCC4)ccc31)[C@H](c1ccc(OCCO)cc1)N1[C@H](c3ccccc3)[C@H](c3ccccc3)OC(=O)[C@H]1[C@@H]2C(=O)N1CCN(c2ncccn2)CC1 | 0.887 (inactive) | 0.121 | 3.35 (inactive) | 1.73 (inactive) | -0.146 (inactive) | 0.799 (inactive) | 0.829 | 0.825 (inactive) | -0.623 (inactive) | 1.03 |
| CCCNC(=O)[C@@]1(c2ccc([N+](=O)[O-])cc2)CC(=O)N(C2CCCCC2)[C@@H]1c1ccc(CO)cc1 | 0.774 (inactive) | 0.062 | 2.1 (inactive) | 1.01 (inactive) | 1.21 (inactive) | 0.988 (inactive) | -0.002 | 0.325 (inactive) | 0.901 (inactive) | 0.877 |
| C=C(C)C1CCC(C(O)C2C=CC3C(=O)N(C)C(=O)C3N2N2CCCCC2)CC1 (stereo not given) | -1.09 (inactive) | 0.336 | 1.23 (inactive) | 0.737 (inactive) | 0.302 (inactive) | 1.37 (inactive) | -1.41 | -0.128 (inactive) | 0.773 (inactive) | 0.0159 |
| O=C1O[C@H](c2ccccc2)[C@H](c2ccccc2)N2[C@H]1[C@@H](C(=O)Nc1nc3ccccc3s1)[C@]1(C(=O)Nc3ccccc31)[C@H]2c1ccc(OCCO)cc1 | -0.222 (inactive) | -0.0099 | 3.55 (inactive) | 2.95 (inactive) | 0.458 (inactive) | 2.31 (inactive) | -0.357 | 0.499 (inactive) | 0.4 (inactive) | 0.992 |
| Cc1ccccc1C(O)C1C=CC2C(=O)N(C)C(=O)C2N1N(c1ccccc1)c1ccccc1 (stereo not given) | -0.402 (inactive) | 0.998 | 3.21 (inactive) | 1.71 (inactive) | 0.625 (inactive) | 1.25 (inactive) | -0.877 | 0.888 (inactive) | 0.0569 (inactive) | -0.125 |
| COC(=O)[C@@]1(Cc2ccccc2N=[N+]=[N-])N=C(c2ccc(OCCCO)cc2)O[C@H]1c1ccccc1N=[N+]=[N-] | 1.24 (inactive) | 0.373 | 24.9 (active) | 13.3 (active) | 0.531 (inactive) | 3.93 (inactive) | 0.342 | -1.58 (inactive) | 0.802 (inactive) | -0.833 |
| CC(C)(C)OC(=O)CC[C@]1(C(=O)NCc2ccccc2)N=C(c2ccc(OCCCO)cc2)O[C@H]1c1ccccc1CN=[N+]=[N-] | 0.829 (inactive) | 0.146 | 25.3 (active) | 12.3 (active) | 3.22 (inactive) | 1.65 (inactive) | 0.224 | -0.174 (inactive) | -0.533 (inactive) | -1.47 |
| CCCCCCc1nc(-c2cc(C)c(OC)c(C)c2)c(C)c2c1[Si](C(C)C)(C(C)C)OC2 | 0.03 (inactive) | 0.0056 | 1.53 (inactive) | -0.314 (inactive) | 1.02 (inactive) | -0.348 (inactive) | 1.94 | -2.5 (inactive) | 0.626 (inactive) | -2.23 |
| COC(=O)[C@@]1(Cc2ccc(OC)cc2)[C@H]2c3cc(C(=O)N4CCCC4)n(Cc4c(-c5ccccc5)noc4C)c3C[C@H]2CN1C(=O)c1ccccc1 | -0.615 (inactive) | 0.956 | 5.34 (inactive) | 1.25 (inactive) | -0.749 (inactive) | 1.5 (inactive) | 0.406 | 0.428 (inactive) | 0.486 (inactive) | 2.59 |

Reference: PubChem BioAssay
